Screen size: about 5,500 compounds; about 2,000 (36%) were called active. Not shown: some 18% with an inconclusive outcome. Rule as the data show it: active = normalized growth mostly below about 0.91 (no sharp cut-off); inconclusive = no clear call, values can overlap the other calls; inactive = mostly above about 0.92. This is one part of the list.
Assay: chemical genetic growth profiling, strain panel (AID 1159580);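 also: tested at 20 µM; growth read once vehicle control cultures reached saturation at 30 °C; 1 = growth at the plate median or of vehicle wells; lower values mean less growth of the strain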
Conditions: growth OD
[1] = S. cerevisiae deletion strains, locus YDL101C, strain DUN1, hits give low values
[2] = S. cerevisiae deletion strains, locus YHR030C, strain SLT2, hits give low values
[3] = S. cerevisiae deletion strains, locus YHR079C, strain IRE1, hits give low values
[4] = S. cerevisiae deletion strains, locus YJL095W, strain BCK1, hits give low values
[5] = S. cerevisiae deletion strains, locus YJR066W, strain TOR1, hits give low values
[6] = S. cerevisiae deletion strains, locus YLR113W, strain HOG1, hits give low values
[7] = S. cerevisiae deletion strains, locus YNL183C, strain NPR1, hits give low values
[8] = S. cerevisiae deletion strains, locus YOR231W, strain MKK1, hits give low values
[9] = S. cerevisiae deletion strains, locus YPL256C, strain CLN2, hits give low values

Measured: normalized growth

O=[N+]([O-])c1ccc(-c2csc(Nc3ccncc3)n2)cc1
inactive: S. cerevisiae deletion strains, locus YAR019C, strain CDC15, hits give low values 0.995 | S. cerevisiae deletion strains, locus YBL105C, strain PKC1, hits give low values 0.978 | S. cerevisiae deletion strains, locus YBR135W, strain CKS1, hits give low values 0.982 | S. cerevisiae deletion strains, locus YBR136W, strain MEC1, hits give low values 0.996 | S. cerevisiae deletion strains, locus YBR160W, strain CDC28, hits give low values 0.989 | S. cerevisiae deletion strains, locus YDL017W, strain CDC7, hits give low values 0.99 | S. cerevisiae deletion strains, locus YDL028C, strain MPS1, hits give low values 0.998 | [1] 0.99 | S. cerevisiae deletion strains, locus YDL108W, strain KIN28, hits give low values 0.979 | S. cerevisiae deletion strains, locus YDL132W, strain cdc53, hits give low values 0.982 | S. cerevisiae deletion strains, locus YDL214C, strain PRR2, hits give low values 0.941 | S. cerevisiae deletion strains, locus YDR052C, strain DBF4, hits give low values 0.992 | S. cerevisiae deletion strains, locus YDR054C, strain cdc34, hits give low values 0.977 | S. cerevisiae deletion strains, locus YDR226W, strain ADK1, hits give low values 0.985 | S. cerevisiae deletion strains, locus YDR477W, strain SNF1, hits give low values 0.992 | S. cerevisiae deletion strains, locus YER123W, strain YCK3, hits give low values 0.982 | S. cerevisiae deletion strains, locus YER133W, strain GLC7, hits give low values 0.987 | S. cerevisiae deletion strains, locus YFL009W, strain cdc4, hits give low values 0.981 | S. cerevisiae deletion strains, locus YFL029C, strain CAK1, hits give low values 1.01 | S. cerevisiae deletion strains, locus YFR003C, strain YPI1, hits give low values 0.98 | S. cerevisiae deletion strains, locus YFR019W, strain FAB1, hits give low values 0.984 | S. cerevisiae deletion strains, locus YFR028C, strain CDC14, hits give low values 0.996 | S. cerevisiae deletion strains, locus YGR040W, strain KSS1, hits give low values 0.978 | S. cerevisiae deletion strains, locus YGR052W, strain FMP48, hits give low values 1.01 | S. cerevisiae deletion strains, locus YGR092W, strain DBF2, hits give low values 0.908 | [2] 1 | [3] 1.01 | S. cerevisiae deletion strains, locus YHR082C, strain KSP1, hits give low values 1.08 | S. cerevisiae deletion strains, locus YHR205W, strain SCH9, hits give low values 0.923 | S. cerevisiae deletion strains, locus YIL147C, strain SLN1, hits give low values 0.991 | [4] 1.03 | S. cerevisiae deletion strains, locus YJL128C, strain PBS2, hits give low values 0.943 | S. cerevisiae deletion strains, locus YJL157C, strain FAR1, hits give low values 0.996 | S. cerevisiae deletion strains, locus YJR016C, strain ILV3, hits give low values 0.978 | S. cerevisiae deletion strains, locus YJR066W, strain TOR1 (second series), hits give low values 0.991 | [5] 0.968 | S. cerevisiae deletion strains, locus YKL048C, strain ELM1, hits give low values 0.976 | S. cerevisiae deletion strains, locus YKL067W, strain YNK1, hits give low values 0.941 | S. cerevisiae deletion strains, locus YKL101W, strain HSL1, hits give low values 0.98 | S. cerevisiae deletion strains, locus YKL193C, strain SDS22, hits give low values 0.988 | S. cerevisiae deletion strains, locus YKL203C, strain TOR2, hits give low values 1.07 | [6] 0.981 | S. cerevisiae deletion strains, locus YLR133W, strain CKI1, hits give low values 0.976 | S. cerevisiae deletion strains, locus YLR403W, strain SFP1, hits give low values 1.01 | S. cerevisiae deletion strains, locus YML070W, strain DAK1, hits give low values 0.991 | S. cerevisiae deletion strains, locus YMR001C, strain CDC5, hits give low values 0.993 | S. cerevisiae deletion strains, locus YMR205C, strain PFK2 (second series), hits give low values 0.973 | S. cerevisiae deletion strains, locus YMR277W, strain FCP1, hits give low values 0.989 | S. cerevisiae deletion strains, locus YNL006W, strain LST8, hits give low values 0.994 | S. cerevisiae deletion strains, locus YNL020C, strain ARK1, hits give low values 0.975 | S. cerevisiae deletion strains, locus YNL161W, strain CBK1, hits give low values 0.994 | [7] 1.02 | S. cerevisiae deletion strains, locus YNL207W, strain RIO2, hits give low values 0.984 | S. cerevisiae deletion strains, locus YNL222W, strain SSU72, hits give low values 0.996 | S. cerevisiae deletion strains, locus YNL307C, strain MCK1 (second series), hits give low values 0.976 | S. cerevisiae deletion strains, locus YOL078W, strain AVO1, hits give low values 0.986 | S. cerevisiae deletion strains, locus YOL136C, strain PFK27, hits give low values 0.979 | S. cerevisiae deletion strains, locus YOR061W, strain CKA2, hits give low values 0.957 | S. cerevisiae deletion strains, locus YOR119C, strain RIO1, hits give low values 1.01 | [8] 0.97 | S. cerevisiae deletion strains, locus YOR329C, strain SCD5, hits give low values 0.992 | S. cerevisiae deletion strains, locus YPL031C, strain PHO85, hits give low values 0.98 | S. cerevisiae deletion strains, locus YPL153C, strain RAD53, hits give low values 1 | S. cerevisiae deletion strains, locus YPL204W, strain HRR25, hits give low values 0.982 | S. cerevisiae deletion strains, locus YPL209C, strain IPL1, hits give low values 0.991 | [9] 1.03 | S. cerevisiae deletion strains, locus YPR025C, strain CCL1, hits give low values 0.985 | S. cerevisiae deletion strains, locus YPR106W, strain ISR1, hits give low values 0.98 | S. cerevisiae deletion strains, locus YPR111W, strain DBF20, hits give low values 0.969 | S. cerevisiae deletion strains, strain NNK1, hits give low values 0.996 | S. cerevisiae deletion strains, strain TSCII, hits give low values 1

O=[N+]([O-])c1cccc(-c2csc(Nc3ccccc3Cl)n2)c1
inactive: S. cerevisiae deletion strains, locus YAL013W, strain DEP1, hits give low values 0.94 | S. cerevisiae deletion strains, locus YBR229C, strain ROT2, hits give low values 0.966 | [1] 0.978 | S. cerevisiae deletion strains, locus YDR150W, strain NUM1, hits give low values 0.934 | S. cerevisiae deletion strains, locus YEL061C, strain CIN8, hits give low values 0.929 | S. cerevisiae deletion strains, locus YGR078C, strain PAC10, hits give low values 0.938 | S. cerevisiae deletion strains, locus YGR229C, strain SMI1, hits give low values 0.959 | S. cerevisiae deletion strains, locus YHR087W, strain rtc3, hits give low values 0.955 | S. cerevisiae deletion strains, locus YJL187C, strain SWE1, hits give low values 1.01 | S. cerevisiae deletion strains, locus YJR043C, strain POL32, hits give low values 0.979 | S. cerevisiae deletion strains, locus YLR058C, strain SHM2 (second series), hits give low values 0.964 | S. cerevisiae deletion strains, locus YMR219W, strain ESC1, hits give low values 0.964 | S. cerevisiae deletion strains, locus YMR263W, strain SAP30, hits give low values 0.945 | S. cerevisiae deletion strains, locus YNL153C, strain GIM3, hits give low values 0.972 | S. cerevisiae deletion strains, locus YNL322C, strain KRE1, hits give low values 0.977 | S. cerevisiae deletion strains, locus YPR135W, strain CTF4, hits give low values 0.795 | S. cerevisiae strains, strain wild type, hits give low values 0.915
active: [2] 0.418 | S. cerevisiae deletion strains, locus YJR075W, strain HOC1, hits give low values 0.88 | S. cerevisiae deletion strains, locus YKL190W, strain CNB1, hits give low values 0.907 | S. cerevisiae deletion strains, locus YLR039C, strain RIC1, hits give low values 0.6 | S. cerevisiae deletion strains, locus YLR085C, strain ARP6, hits give low values 0.571 | S. cerevisiae deletion strains, locus YLR262C, strain YPT6, hits give low values 0.727 | S. cerevisiae deletion strains, locus YML094W, strain GIM5, hits give low values 0.818 | S. cerevisiae deletion strains, locus YNL298W, strain CLA4 (second series), hits give low values 0.82 | S. cerevisiae deletion strains, locus YNR030W, strain Alg12, hits give low values 0.811 | S. cerevisiae deletion strains, locus YOL006C, strain TOP1, hits give low values 0.638 | S. cerevisiae deletion strains, locus YPL055C, strain LGE1, hits give low values 0.715 | S. cerevisiae deletion strains, locus YPL241C, strain CIN2, hits give low values 0.82

O=C1CN=C(c2ccccc2Cl)c2cc([N+](=O)[O-])ccc2N1
inactive: [2] 0.869 | [3] 0.965 | [4] 0.981 | [5] 0.945 | [6] 0.963 | [7] 0.9 | [8] 0.962 | [9] 0.924

From PubChem BioAssay AID1159580 (chemical genetic matrix, 2015)
